# The list is not random: actives were taken first. Their share in the collection is about 19%.
# TDP1 cell CPT: growth inhibition of DT40 Tdp1-/-;hTDP1 cells with camptothecin (screen for TDP1 inhibitors). Potency, µM (top dose mostly 46.2 µM), without a hit: at the top dose activity change, negative = growth inhibition, actives largely listed as inhibitors. AID 686979. 420,000 tested, 12% active. chicken DT40 Tdp1-/-;hTDP1 cells + 20 nM CPT, ATP luminescence, 48 h; note: potency is the fitted concentration of half-maximal effect; nearly all actives have a fitted effect of over 55% in size
#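 Cell growth measured by CellTiter-Glo luminescence after a minimum 48 h, 37 C compound exposure with 20 nM CPT in Tdp1-knockout DT40 cells stably expressing hTDP1, seeded 400/well; qHTS titration format.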
# HT1080 IDH1KD tx: HT-1080 IDH1 knockdown cell toxicity (counter line); HT-1080 IDH1 knockdown viability, ATP luminescence, 48 h; Potency, µM (series often up to 46.1 µM), without a hit: at the highest dose activity, negative = toxicity, hits mostly cytotoxic; 360,000 tested, 2% active;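 note: potency is the fitted concentration of half-maximal effect; 0% = DMSO wells and -100% = cell-free medium wells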
#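 Using the IDH1-knockdown HT-1080 line run in the same batch and compound series as the NT line, viability after 48 h at 37 °C was determined by CellTiter-Glo luminescence and expressed as % activity.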
# HT1080NT lethal: kills 2HG-producing HT-1080-NT fibrosarcoma cells; HT-1080-NT fibrosarcoma viability, CellTiter-Glo ATP luminescence, 48 h; Potency, µM (highest dose often 46.1 µM), for inactives: top-dose activity, negative = less viability, hits mostly cytotoxic; 360,000 tested, 1.6% active;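 note: NT is the 2HG producing partner of a matched IDH1 knockdown line; potency is the fitted concentration of half-maximal effect; 0% = DMSO-treated cells and -100% = media-only wells without cells; nearly all actives have a fitted effect of over 55% in size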
#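 750 cells/well, RPMI + 5% FBS; 2 h settle, compound pin-transfer, 48 h at 37 degrees C. CellTiter-Glo 10 min RT, luminescence. Normalized to DMSO and media-only wells.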
# IL1B secr inh: inhibitors of inflammasome signaling (IL-1 beta secretion). THP-1 LPS/ATP IL-1B secretion, AlphaLISA, 16 h; active compounds read low. activity change, % at 57.5 µM. 360,000 tested, 4.7% active; in the data active = activity change below about -50%; inconclusive = mostly about -30% to -49%
#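 THP-1 cells pretreated 1 hr with compounds (up to 57.5 uM final), then stimulated with LPS (250 ng/mL final) plus ATP (1.25 mM final); secreted IL-1B measured by AlphaLISA after 16 hr, decreased signal indicating inhibition.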
# TDP1 cell noCPT: qHTS for Inhibitors of human tyrosyl-DNA phosphodiesterase 1 (TDP1): qHTS in cells in absence of CPT | DT40 Tdp1-/- hTDP1 cells, no CPT, ATP luminescence, 48 h | Potency, µM (highest dose often 46.2 µM), without a hit: at the highest dose activity change, negative = growth inhibition, most hits filed as inhibitors | 420,000 tested, 15% active | AID 686978, 2013; note: potency is the fitted concentration of half-maximal effect; nearly all actives have a fitted effect of over 55% in size
#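 Seeded 400 DT40-hTDP1 cells/well (vehicle DMSO, no 20 nM CPT); pinned compounds; ≥48 hr at 37 °C; CellTiter-Glo luminescence as viability measure.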
# Active calls of the source: *; u = inconclusive; x = no result shown. Unless noted, calls come from the whole dose curve; as a rule, active = well fitted curve in the direction sought with a large enough effect; inconclusive = small, poorly fitted or top-dose-only effect, or another doubt; inactive = no such curve, though single readings can be large; an effect the other way counts as inactive or inconclusive. Unless noted, % is set by controls: 0 for no effect and ±100 for the full control effect.
SMILES,TDP1 cell CPT,HT1080 IDH1KD tx,HT1080NT lethal,IL1B secr inh,TDP1 cell noCPT
Clc1ccc(C[n+]2cc(-c3ccccc3)n3c2CCCCC3)c(Cl)c1,0.46µM*,16µM*,15µM*,-91*,0.26µM*
CN(CC(=O)Nc1ccc(Cl)c(C(F)(F)F)c1)C(=O)c1cccnc1Sc1ccccc1,u,-10%,-2%,32,u
Cc1ccc([C@H]2N[C@]3(CCCN(Cc4ccco4)C3=O)[C@H]3C(=O)N(C)C(=O)[C@@H]23)cc1,-19%,-2%,15%,12,-9%
CCC(=O)c1ccc(N2CCN(C(=O)c3cccs3)CC2)c(F)c1,u,-1%,-1%,7,21µM*
CCc1nc2ccccc2[nH]c1=O,-4%,2%,3%,41,22%
Cc1[nH]n(-c2ccccc2)c(=O)c1C(C[N+](=O)[O-])c1ccc(Br)cc1 (stereo unspecified),12µM*,-18%,-26%,-15,9.2µM*
Cc1ccc(S(=O)(=O)NC(=O)COc2ccccc2C)c(C)c1,6%,0%,-4%,1,2%
CCOc1cc(/C=C2\SC(=O)N(c3ccc(O)cc3)C2=O)ccc1O,u,-1%,-6%,u,u
CCN(Cc1ccccc1)C(=O)c1ccc(Cl)cc1[N+](=O)[O-],-10%,-2%,0%,20,-3%
Cc1cccc(NC(=O)c2nc[nH]c2C(=O)NCCN(CCNC(=O)c2[nH]cnc2C(=O)Nc2cccc(C)c2)CCNC(=O)c2[nH]cnc2C(=O)Nc2cccc(C)c2)c1,6.5µM*,9%,13%,-23,5.8µM*
COc1ccc(NC(=O)C2(C)CCN2C(=O)C(C)C)cc1F (stereo unspecified),-18%,u,16%,8,-7%
O=c1cc(-c2ccccc2)nc2c(-c3ccccc3)c(C(F)(F)F)[nH]n12,u,u,u,37,u
COc1ccc(S(=O)(=O)NCc2cccn2Cc2cc(C)ccc2C)cc1OC,-30%,x,x,x,u
C=Cc1ccc(Cn2c(C(=O)O)c(CNC3CCCCC3)c3ccc(OC)cc32)cc1,21µM*,x,x,x,21µM*
Cc1ccc(-c2nn(CC(=O)NC3CCCCC3)c3c2cnc2ccccc23)cc1,u,x,x,x,0%
COC(=O)C(NC(=O)CCc1c(C)nc2c(-c3ccccc3)c(C)nn2c1C)C(C)C (stereo unspecified),u,x,x,x,26µM*
NNC(=O)CNC(c1ccccc1)c1cc(Br)ccc1NC(=O)c1ccc(Br)cc1 (stereo unspecified),u,-4%,-2%,-63*,-19%
C=CCn1c(SCC(=O)c2[nH]c(C)c(C(=O)OC)c2C)nc2scc(-c3ccc(OC)c(OC)c3)c2c1=O,16µM*,7%,1%,7,8.2µM*
CCOC(=O)N1CCC(NC(=O)C2CCCN(Cc3nc(-c4ccc(CC)cc4)oc3C)C2)CC1 (stereo unspecified),2.9µM*,-7%,-14%,-9,1.5µM*
CCCC1=C(C(=O)OCC)C(c2c(C)nn(-c3ccccc3)c2Cl)C(C#N)=C(N)O1 (stereo unspecified),u,0%,-2%,8,21µM*
COc1ccc(CCC(=O)N2CCN(S(=O)(=O)c3ccc(OC)c([N+](=O)[O-])c3)CC2)cc1,u,-2%,2%,3,u
COc1ccc(N=c2cc(-c3ccc(O)cc3)oc3ccccc23)cc1,u,16µM*,15µM*,-98*,u
O=C(CNS(=O)(=O)c1cccc(Br)c1)NCC1CCCCC1,0%,-2%,5%,37,-12%
COc1ccc(C(=O)O/N=C(\N)c2ccccn2)cc1,-18%,16µM*,13µM*,-10,-20%
CCc1ccc(CN(C(=O)Nc2cccc(Cl)c2)c2ccccn2)cc1,18µM*,x,x,x,u
SMILES,TDP1 cell CPT,HT1080 IDH1KD tx,HT1080NT lethal,IL1B secr inh,TDP1 cell noCPT
Cc1cccc(NC(=O)COc2coc(CN3CCN(c4ccccc4)CC3)cc2=O)c1,21µM*,3%,-1%,12,18µM*
COc1cc(OC)cc(C(=O)NCCNc2nc3cc(C)cc(C)c3cc2C#N)c1,u,-18%,-17%,-6,23µM*
CN(C)c1ccc(C(C(=O)NCC2CCCO2)N(Cc2ccco2)C(=O)c2snc(C(N)=O)c2N)cc1 (stereo unspecified),u,-13%,-12%,-3,u
CC1Sc2ccc(S(=O)(=O)CCC(=O)N3CCN(c4cccc(Cl)c4)CC3)cc2NC1=O (stereo unspecified),13µM*,u,-29%,0,7.3µM*
O=S(=O)(c1ccc2ccccc2c1)n1nc(-c2ccco2)nc1NCc1ccc(F)cc1,1%,x,x,x,-27%
CCOC(=O)C1(CCc2ccccc2)CCN(C(=O)C2CCOCC2)CC1,-15%,14%,-18%,-11,u
COc1ccc(Cl)cc1NC(=O)C[n+]1cccc(C)c1,-3%,8%,-2%,-6,u
CCCCn1nnnc1C(CCSC)N1CCN(C/C=C/c2ccccc2)CC1 (stereo unspecified),u,-3%,-2%,-26,u
O=C(Nc1cccc(Oc2ccccc2)c1)C1Cc2c(-c3cccc(F)c3)ccnc2O1 (stereo unspecified),u,-17%,-3%,u,u
Cc1cccc(-c2nc(CN3CCCC(C(=O)NC4CCCCCC4)C3)c(C)o2)c1 (stereo unspecified),21µM*,u,20µM*,-66*,18µM*
Nc1c(C(=O)NCc2ccco2)c2nc3ccccc3nc2n1CCc1ccccc1F,16µM*,-15%,-14%,-58*,u
